This passage reports outcome and Potency results from PubChem BioAssay AID504428 (National Center for Advancing Translational Sciences (NCATS), 2011).

Some of the results follow. Entries that show only a call come without a potency. Calls of active or inactive are those of the source.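 The calls were made as follows: active = compounds that inhibited Clk3 enough in the ten-dose series to give a half-maximal potency; inactive = the rest.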

Dual specificity protein kinase CLK3 (Homo sapiens), sequence (P49761 whole entry, looked up, canonical isoform): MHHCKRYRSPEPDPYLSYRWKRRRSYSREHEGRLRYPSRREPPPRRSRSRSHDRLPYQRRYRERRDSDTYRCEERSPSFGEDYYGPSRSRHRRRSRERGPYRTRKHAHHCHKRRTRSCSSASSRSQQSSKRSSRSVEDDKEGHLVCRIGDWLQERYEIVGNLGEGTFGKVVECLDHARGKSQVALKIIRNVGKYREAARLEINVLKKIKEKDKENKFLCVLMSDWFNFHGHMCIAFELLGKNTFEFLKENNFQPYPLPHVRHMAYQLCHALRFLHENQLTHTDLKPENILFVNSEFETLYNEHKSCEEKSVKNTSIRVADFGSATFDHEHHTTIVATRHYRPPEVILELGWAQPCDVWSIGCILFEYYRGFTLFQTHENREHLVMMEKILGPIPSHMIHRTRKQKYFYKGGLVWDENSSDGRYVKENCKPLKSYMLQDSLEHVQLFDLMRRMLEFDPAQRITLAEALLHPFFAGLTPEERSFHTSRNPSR

The test deals with Dual specificity protein kinase CLK3 (Homo sapiens) (UniProt P49761). Nature of the test: Kinase Inhibition Study on Inhibitors of CDC-like Kinase 3 (Reaction Biology data). The conditions noted are these: recombinant CLK3 kinase assay, 10 uM ATP. An excerpt:
NIH Molecular Libraries Probe Production Centers Network [MLPCN] NIH Chemical Genomics Center [NCGC] MLPCN Grant: 1R03MH084827-01 Assay Submitter (PI): Tom Misteli NCGC Assay Overview: Alternative splicing of pre-mRNAs plays a major role in the regulation of eukaryotic gene expression. Alternative splicing is now thought to be one of the primary reasons for the complexity of higher organisms leading to an average of three protein isoforms per gene. Aberrant splicing can lead to a number of diseases and is known to play a role in rare genetic diseases such as progeria syndrome. Hutchinson-Gilford Progeria Syndrome (HGPS) is a pediatric premature aging disease caused by a spontaneous mutation in the lamin A/C (LMNA) gene due to a single point mutation in the lamin A gene effecting 1 in 4 million people. To identify both specific splicing modulators of the lamin A gene as well as general splicing modulators, a cell-based HTS assay was developed using a minigene reporter system (AIDs, 1459 & 1487). […] This AID summarizes the characterization of lead compounds in Clk3.
All kinase reactions were performed using 10 uM ATP in the assay. 100% activity was taken from kinase reactions with DMSO alone (the vehicle used for compound stock solutions).
Turning to `CN(Cc1cncn1C)c1ncnc2ccc(-c3ccc4c(c3)OCO4)cc12`, the outcome was inactive.
`c1coc(CCNc2ncnc3ccc(-c4ccc5c(c4)OCO5)cc23)c1`: the Potency was 2.02 µM (active).
Regarding `c1nc(N2CCOCC2)c2cc(-c3ccc4c(c3)OCO4)ccc2n1`, the outcome was inactive.
`CC(Nc1ncnc2ccc(-c3ccc4c(c3)OCO4)cc12)c1ccco1` (centres undefined): the Potency is 15 µM (active).
